Assay outcomes as filed in PubChem.
GALK inh: inhibitors of human galactokinase | P51570 | Purified GALK, Kinase-Glo residual ATP luminescence | Potency, µM (doses to about 57.5 µM), without a hit: at the highest dose activity change, negative = inhibition, hits mostly inhibitors | 0.007% of 270,000 active; note: % is set by controls: 0 for no effect and ±100 for the full control effect
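5 nM enzyme, 35 uM ATP, 100 uM galactose, 20 mM HEPES pH8.0, 5 mM MgCl2; 1 h RT; residual ATP by Kinase-Glo Plus luminescence, qHTS format.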
A549 viability: A549 cytotoxicity, counter-screen for Nrf2 inhibitors | Potency, µM (series often up to 46 µM), for the others: at the highest dose activity change, negative = cytotoxicity, hits mostly inhibitors | 0.16% of 390,000 active | A549 ARE-Fluc cells, CellTiter-Fluor viability, 18-24 h; note: % is set by controls: 0 for no effect and ±100 for the full control effect
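Cytotoxicity counterscreen: CellTiter-Fluor fluorescence was measured in A549 ARE_Fluc cells after 18-24 h of compound exposure in a concentration series. The subsequent BugLite luminescent read reports ARE-luciferase activity.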
Nrf2 block: blocks Nrf2 signaling. A549 ARE-Fluc reporter, luciferase luminescence, 18-24 h. Potency, µM (top dose mostly 46 µM), for inactives: at the highest dose activity change, negative = inhibition, most hits filed as inhibitors. 2.1% of 360,000 active; note: % is set by controls: 0 for no effect and ±100 for the full control effect; nearly all actives have a fitted effect of over 60% in size
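Cells were seeded and rested 2 h, then exposed to compounds for 18-24 h. CellTiter-Fluor was read first as a viability measure. BugLite was added 15 min before the final luminescent read of ARE-luciferase activity in A549 cells.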
rTrxR1 inhibitor: blocks rat thioredoxin reductase 1; O89049; recombinant rTrxR1, NADPH fluorescence consumption, selenite substrate; Potency, µM (top dose mostly 114 µM), inactives show at the top dose activity change, negative = inhibition, hits mostly inhibitors; 1% of 390,000 active; AID 588453; note: % is set by controls: 0 for no effect and ±100 for the full control effect; nearly all actives have a fitted effect of over 65% in size
Target sequence (O89049 whole entry, looked up): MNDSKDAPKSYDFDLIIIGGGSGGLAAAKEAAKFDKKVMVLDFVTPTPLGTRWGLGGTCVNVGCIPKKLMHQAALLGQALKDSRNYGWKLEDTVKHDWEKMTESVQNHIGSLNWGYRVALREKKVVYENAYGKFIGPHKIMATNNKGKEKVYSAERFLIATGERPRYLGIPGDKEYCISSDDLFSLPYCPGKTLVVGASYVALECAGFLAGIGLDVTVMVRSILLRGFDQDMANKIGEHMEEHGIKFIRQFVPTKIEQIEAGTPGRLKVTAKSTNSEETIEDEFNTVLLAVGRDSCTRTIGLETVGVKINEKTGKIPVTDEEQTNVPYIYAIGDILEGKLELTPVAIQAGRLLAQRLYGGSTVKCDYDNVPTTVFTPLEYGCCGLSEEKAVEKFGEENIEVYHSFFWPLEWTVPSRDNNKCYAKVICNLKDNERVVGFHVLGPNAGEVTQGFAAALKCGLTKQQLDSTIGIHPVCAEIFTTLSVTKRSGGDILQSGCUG
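Rat TrxR1 (90 nM in the dispensed reagent) was pre-reduced with 400 uM NADPH for 5 min at room temperature, then incubated with compound for 15 min. After 400 uM selenite was added, NADPH fluorescence (Ex 340/Em 450 nm) was followed for 8 min.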
Nrf2 activator: activates Nrf2 signaling; AID 624171; AREc32 ARE-luciferase reporter (MCF7-derived line), luminescence, 24 h; Potency, µM (highest dose often 46.1 µM), without a hit: top-dose activation, hits mostly activators; 0.31% of 410,000 active; note: % of control where 0% means no effect; nearly all actives have a fitted effect of over 65% in size
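Luminescent ARE reporter assay in AREc32_Fluc cells: overnight plating at 37 deg C, 24 hr compound incubation, Steady-Glo added, 30 min RT before reading.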
TrxR1 substrate: substrates of rat thioredoxin reductase 1; O89049; purified TrxR1 substrate turnover, NADPH consumption readout; Potency, µM (highest dose often 114 µM), inactives show at the highest dose activity change, negative = substrate turnover; 0.01% of 390,000 active; note: % is set by controls: 0 for no effect and ±100 for the full control effect; nearly all actives have a fitted effect of over 50% in size
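Rat TrxR1, dispensed at 90 nM, was prereduced with 400 uM NADPH (final) for 5 min at ~22 deg C, then incubated with compound 15 min before 400 uM selenite. A first-read NADPH fluorescence drop versus no-compound background flagged substrates.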
Active calls of the source: *; ? = inconclusive; / = no result shown; ! = repeats disagree; [ ] = another dose, or the depositor's remark. This is a sample that favours compounds with a hit; in the whole collection about 3% have one here. Calls come from the whole dose curve; as a rule, active = well fitted curve in the direction sought with a large enough effect; inconclusive = small, poorly fitted or top-dose-only effect, or another doubt; inactive = no such curve, though single readings can be large; an effect the other way counts as inactive or inconclusive. Potency is the fitted concentration of half-maximal effect.

SMILES | GALK inh | A549 viability | Nrf2 block | rTrxR1 inhibitor | Nrf2 activator | TrxR1 substrate
Cc1cccc(N(CC(=O)NC2CCCCC2)C(=O)CCCC(=O)Nc2ccccn2)c1C | 10% | -1% | -2% | 19% | -1% | 6%
COc1ccc(Cl)cc1-c1nc(-c2ccncc2)no1 | 0% | 0% | ? | 10%[57.1 µM] | 6.3µM* | 12%[57.1 µM]
Cc1cc(C)nc(NS(=O)(=O)c2ccc(NC(=O)c3cccs3)cc2)n1 | -5% | -4% | / | 30%[57.1 µM] | 1% | 13%[57.1 µM]
CC(=O)Nc1ccc(S(=O)(=O)Nc2ccc(C)c([N+](=O)[O-])c2)cc1 | -4% | -8% | 26µM* | 1% | 0% | 3%[0.0914 µM]
COC(=O)c1cc(NC(=O)c2nn(C)c3c2COc2ccccc2-3)cc(C(=O)OC)c1 | / | -7% | -3% | 6% | -1% | 2%
CNc1c(Cl)cc(C=O)cc1Cl | / | / | / | ? | / | -10%
Cc1ccc(NC(=O)c2cccs2)cc1[N+](=O)[O-] | 0% | -11% | ? | 10%[57.1 µM] | 14µM* | -1%[57.1 µM]
COc1ccc(S(=O)(=O)N(C)c2ccc(C(=O)N3CCCCC3)cc2)cc1OC | -1% | 5% | 12µM* | 3% | 2% | -1%
Cc1cc(=O)n(Cc2ccccc2)c(O)c1C#N | 2% | 4% | -9% | -74%[2.29 µM] | 0% | 13%[2.29 µM]
CN(C(=O)/C=C/c1ccco1)c1ccccc1C(=O)O | 7% | -13% | 1% | 28µM* | 0% | -2%
Cc1cc(SCC(=O)NCc2ccccc2)nc(=O)[nH]1 | / | 1% | / | 20%[57.1 µM] | 0% | 4%[57.1 µM]
COc1cc(OC)c(/C=C/c2nc3ccccc3o2)c(OC)c1 | / | / | / | 4% | / | 0%
O=C(Nc1cccc2cccnc12)c1ccc(F)cc1 | / | 1% | ? | 0% | 13µM* | 1%[0.457 µM]
CCc1ccccc1NC(=O)CCCN1C(=O)CCn2nc(-c3cn(C)c4ccccc34)cc21 | / | -18% | / | 17%[57.1 µM] | 0% | 4%[57.1 µM]
N#CC1=C(S)N(c2ccccc2)C(c2ccc(-c3cccc(Cl)c3)o2)NC1=O (stereo not given) | -7% | -1% | -14% | 40µM* | 21% | -4%
CC(=O)c1cc2ccccc2c2ccccc12 | / | / | / | 4% | / | -3%
CS(=O)(=O)N1CCc2cc(C(=O)Nc3ccc(Cl)c(C(F)(F)F)c3)ccc21 | / | -27% | 21µM* | 45% | -1% | 1%
COc1ccc(C(=O)CCN2CCCCCC2)cc1 | 2% | 5% | / | 0.79µM* | ? | 7%
CC(=O)Nc1ccc(C(=O)OCC(=O)N(c2ccccc2)C2CCS(=O)(=O)C2)cc1 (stereo not given) | / | 7% | ? | 26% | 0% | 0%
COc1cc2cc(C(=O)N3CCOCC3)cc(-c3ccc(C)cc3)c2cc1OC | / | ? | 18µM* | -6% | 0% | -9%
CCOC(=O)C1=C(CS(=O)(=O)c2ccc(C)cc2)NC(=O)NC1c1ccc(C(C)C)cc1 (stereo not given) | / | ? | 18µM* | -9% | 0% | -5%
COc1ccccc1NS(=O)(=O)c1ccc(C(=O)N2CCCCCC2)cc1 | / | -10% | 10µM* | 2%[57.1 µM] | 2% | -3%
Cc1ccc(C)c(N2CCN(C(=O)c3cc4sccc4n3C)CC2)c1 | / | -7% | / | 13% | 0% | 10%
COc1cc(OC)c(NC(=O)C(C)n2nc(-c3ccc(C)c(C)c3)ccc2=O)cc1Cl (stereo not given) | / | -13% | -28% | 24% | 0% | -4%
O=C(OCC#CCSc1nnc(-c2cccc3ccccc23)o1)c1cc2ccccc2s1 | / | -7% | 7% | / | / | /
SMILES | GALK inh | A549 viability | Nrf2 block | rTrxR1 inhibitor | Nrf2 activator | TrxR1 substrate
CCOC(=O)C1CCN(C(c2cccnc2)c2c(NC(=O)c3ccco3)sc(C)c2C)CC1 (stereo not given) | -1% | -14% | 15µM* | ? | 6% | 8%
COC(=O)c1sccc1NC(=O)Nc1cccc([N+](=O)[O-])c1 | 3% | -2% | -1% | 0% | 4% | -6%
Cc1nn(CC(=O)NCc2ccc(F)cc2)c2ccccc12 | / | 3% | 4% | 15% | 1% | -2%
CCCN(CCC)Cc1c(C(=O)N/N=C/c2ccc(Br)cc2)nnn1-c1nonc1N | 0% | ? | 16µM* | 4% | -1% | -12%
CCOC(=O)N1CCC(N(C(=O)Nc2ccc(Cl)c(Cl)c2)C(C)CC)CC1 (stereo not given) | 0% | ? | 15µM* | 50% | 4% | 10%
Nc1nc(-c2ccccc2)c(N=Nc2ccccc2Cl)s1 | 2% | ? | 1% | -22% | 7% | -18%
CCOC(=O)[C@H]1[C@H]2COc3ccc(Cl)cc3[C@@H]2N2C(=O)c3ccc(F)cc3NC(=O)[C@@]12C | / | -8% | 23µM* | 19% | 3% | 2%
CCC(C)C(=O)Nc1nc(C)c(-c2csc(Nc3cc(OC)ccc3OC)n2)s1 (stereo not given) | -2% | -8% | ? | 15%[57.1 µM] | 0% | 3%[57.1 µM]
CCCC(CCC)C(=O)NC1CC(=O)N(c2ccc3c(c2)OCCO3)C1 (stereo not given) | / | 0% | / | 11%[57.1 µM] | 0% | 4%[57.1 µM]
COc1ccc(C2C(C#N)=C(N)Oc3cc(O)ccc32)cc1OC (stereo not given) | -2% | 2% | / | 7%[57.1 µM] | -1% | 6%[57.1 µM]
O=C(CNC(=O)c1ccc(F)cc1)OCc1cc(=O)n2nc(C3CCCCC3)sc2n1 | / | 0% | ? | 4%[57.1 µM] | 5% | 2%[57.1 µM]
O=C1CNC(=O)/C1=C/c1ccc(O)cc1 | -4% | -2% | -7% | 20µM* | 0% | ?
COc1cc(OC)cc(C(=O)Nc2ccc(NC(=O)c3ccco3)c(C)c2)c1 | 18% | 2% | -6% | 25µM* | 3% | -3%
Cc1nnc(Cc2ccco2)c2n[nH]c(C)c12 | / | / | / | / | 11µM* | /
CC(C)COc1ccc(C(=O)Nc2ccc(NC(=O)c3ccco3)c(Cl)c2)cc1 | 1% | ? | 16µM* | 9% | 0% | 47%
Cc1ccc(S(=O)(=O)N2CCN(C(=O)c3ccc(COc4ccccc4)o3)CC2)cc1 | / | -4% | 23µM* | 12% | 0% | -1%
